From PubChem
PI5P4K alpha inh – PI5P4K alpha (human) kinase inhibition | P48426 | 330,000 tested, 1.2% active | AID 652105 | PI5P4Kalpha enzyme, ADP-Glo luminescence, 60 min; active compounds read low | max response, %; active = max response of -50% or lower; inconclusive = between -30% and -50%; inactive = -30% or higher; note: value at the top dose of about 77 µM; % is set by controls: 0 for no effect and ±100 for the full control effect
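Controls without substrate or without enzyme flank wells where PI5P4Kalpha converts substrate using 5 microM ATP (final). Incubation lasts 60 minutes at room temperature; ADP formed is read by ADP-Glo luminescence.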
Pol eta inh-1 – inhibitors of human DNA polymerase eta; recombinant Pol eta, fluorescent DNA replication assay; AID 588591; Potency, µM (series often up to 114 µM), inactives show top-dose activity change, negative = inhibition, usual class: inhibitors; Q9Y253; 390,000 tested, 1.2% active; note: potency is the fitted concentration of half-maximal effect; % is set by controls: 0 for no effect and ±100 for the full control effect
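Pol eta (10 nM) was preincubated with compounds for 15 min at room temperature, after which fluorescent replication substrate (50 nM final) was added to start the reaction. Fluorescence was read kinetically at 0 and 10 min.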
WRN helicase inh – WRN helicase (human) inhibition; Q14191; WRN helicase unwinding, fluorescent forked duplex, kinetic; Potency, µM (top dose mostly 114 µM), without a hit: at the highest dose activity change, negative = inhibition, usual class: inhibitors; 360,000 tested, 0.46% active; AID 651768; note: potency is the fitted concentration of half-maximal effect; % is set by controls: 0 for no effect and ±100 for the full control effect; nearly all actives have a fitted effect of over 55% in size
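Kinetic red-fluorescence monitoring (525/598 nm) tracks WRN helicase activity after 100 nM fluorophore-quencher forked duplex and 2 mM ATP are added to 20 nM enzyme pretreated 15 min at room temperature with compound.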
Pol kappa inh-1 – inhibitors of human DNA polymerase kappa; purified Pol kappa, fluorescent DNA synthesis assay, 10 min; Potency, µM (titrated, usually from 107 µM), for the others: at the highest dose activity, negative = inhibition, actives largely listed as inhibitors; 400,000 tested, 0.53% active; AID 588579; note: potency is the fitted concentration of half-maximal effect; % is set by controls: 0 for no effect and ±100 for the full control effect
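Enzyme at 10 nM met test compounds for 15 min at room temperature. Substrate addition (50 nM final) began the reaction, which was monitored by fluorescence at 0 and 10 min.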
POLB inh – blocks human DNA polymerase beta activity | P06746 | Pol beta primer extension/strand displacement, fluorescence kinetic | Potency, µM (top dose mostly 114 µM), inactives show top-dose activity change, negative = inhibition, usual class: inhibitors | 340,000 tested, 1.3% active | AID 485314; note: potency is the fitted concentration of half-maximal effect; % is set by controls: 0 for no effect and ±100 for the full control effect
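Preincubation: enzyme (10 nM) with compound, 15 min, RT. Reaction: substrate added to 50 nM final. Reads: 0 and 10 min. Analysis: normalized, Hill fit.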
POLI inh – DNA polymerase iota (human) inhibition | Pol iota fluorescent replication assay, 10 min | Potency, µM (highest dose often 115 µM), without a hit: at the top dose activity, negative = inhibition, actives largely listed as inhibitors | 390,000 tested, 1% active | AID 588590; note: potency is the fitted concentration of half-maximal effect
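Pol iota at 10 nM preincubated 15 min with compounds at room temperature; reaction started with fluorescent substrate, 50 nM final. Fluorescence read kinetically at 0 and 10 min; buffer-only wells as negative control.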
GALK confirm – galactokinase (human) inhibition, confirmation; shares compounds with Pol eta inh-1; 150 tested, 70% active; purified GALK, Kinase-Glo ATP depletion luminescence; Potency, µM (titrated, usually from 115 µM), for the others: at the highest dose activity, negative = inhibition, actives largely listed as inhibitors
Redox cycling – counter-screen for GALK inhibitors: redox cycling H2O2 generation; shares compounds with Pol eta inh-1; Phenol red-HRP H2O2 redox cycling, absorbance 600 nm; Potency, µM (top dose mostly 115 µM), without a hit: at the highest dose activity change, negative = H2O2 signal, hits mostly inhibitors; 150 tested, 40% active; AID 2035
HEK293 viability – counter-screen for GALK inhibitors: HEK293 cell cytotoxicity. shares compounds with Pol eta inh-1. HEK-293 viability, ATP luminescence (CellTiter-Glo), 24/48 h. Potency, µM (titrated, usually from 46.1 µM), for inactives: top-dose activity change, negative = cytotoxicity, hits mostly inhibitors. 170 tested, 10% active; note: potency is the fitted concentration of half-maximal effect; % is set by controls: 0 for no effect and ±100 for the full control effect
Pol kappa inh-2 – confirmation of human DNA polymerase kappa inhibitors; shares compounds with Pol eta inh-1; purified Pol-kappa, fluorescent strand-displacement substrate; Potency, µM, most hits filed as inhibitors; 920 tested, 76% active; note: potency is the fitted concentration of half-maximal effect
Pol eta inh-2 – Pol eta (human) inhibition, cherry-pick confirmation; shares compounds with Pol eta inh-1; Pol eta primer extension, TAMRA/BHQ fluorescence, 10 min; Potency, µM, usual class: inhibitors; 2,600 tested, 64% active; AID 720502; note: potency is the fitted concentration of half-maximal effect
* hit, by the source's call; ? = inconclusive; . = no result shown; [ ] = another dose, or the depositor's remark. A selection: hits, their analogues and other compounds. The true share with any hit is near 2.8%. Unless noted, calls come from the whole dose curve; as a rule, active = well fitted curve in the direction sought with a large enough effect; inconclusive = small, poorly fitted or top-dose-only effect, or another doubt; inactive = no such curve, though single readings can be large; an effect the other way counts as inactive or inconclusive.

SMILES	PI5P4K alpha inh	Pol eta inh-1	WRN helicase inh	Pol kappa inh-1	POLB inh	POLI inh	Pol eta inh-2	others
CCN(C(=O)COC(=O)c1cc2c(s1)CCC(C)C2)c1c(N)n(Cc2ccccc2)c(=O)[nH]c1=O (stereo unspecified)	-7	?	-3%[11.6 µM]	-7%	.	?	.
Cc1ccc(-c2cc(NC=O)c3ncc(-c4cccc(C(=O)N(C)C)c4)n3c2)cc1	?	.	-15%	.	.	.	.
O=[n+]1c2c(n([O-])c3cc(F)c(N4CCCC4)cc31)CCC2	-22	?	?	?	.	?	?
O=[N+]([O-])c1ccccc1S(=O)(=O)Nc1ccc(S(=O)(=O)Nc2nccs2)cc1	-6	0%	-21%	3%	1%	?	.
Cc1ccc(NC(=O)CCNS(=O)(=O)c2ccc3c(c2)oc(=O)n3C)cc1	.	50µM*	?	89µM*	-3%	20µM*	?
COc1cc(NC(=O)c2c3c(nc4ccccc24)CCC3)cc(OC)c1	-2	0%	-7%	-24%	?	8%	.
Cc1ccc(NC2=C/C(=N/S(=O)(=O)c3cccs3)c3ccccc3C2=O)cc1	-23	?	3%	-4%	-13%	?	.
Cc1ccc2[nH]c(=O)c(CNS(=O)(=O)c3ccccc3)c(-c3ccccc3)c2c1	0	-8%	0%	-4%	-6%	5%	.
CN(C)c1ccc(CNC(=O)C2CCN(Cc3cc4ccccc4n3Cc3ccccc3)CC2)cc1	.	-15%	.	0%[60.1 µM]	0%	-3%	.
CS(=O)(=O)N1Cc2ccccc2CC1C(=O)O (stereo unspecified)	-9	8.9µM*	-11%[11.6 µM]	?	18µM*	?	60*
Cn1nc(-c2ccc(OCC(=O)Nc3ccccc3)cc2)c2ccccc2c1=O	-5	7%	-2%	-8%	-21%	5%	.
CCOc1cc(/C=C\c2nc(O)c([N+](=O)[O-])c(=O)[nH]2)ccc1OC(C)C	-3	-21%	5%	-1%	46%	31%	.
COc1cc(/C=N/NC(=O)C(Cc2c[nH]c3ccccc23)NC(=O)OCc2ccccc2)cc([N+](=O)[O-])c1O (stereo unspecified)	-79*	20µM*	?	?	50µM*	?	?
O=C(O)c1ccc2c(c1)C(=O)N(c1cccc(C(=O)/C=C/c3ccccc3)c1)C2=O	-13	32µM*	?	-12%	48%	?	60*
O=C(Nc1ccc(S(=O)(=O)Nc2ncccn2)cc1)C1=NN(c2ccccc2)C(=O)CC1	-29	35µM*	-9%[11.6 µM]	-75%	0%	?	67*
Cc1ccc(CNC(=O)CSc2nc(=O)n3ccc(C)cc3n2)cc1	?	28µM*	-19%	.	.	.	?
N=C1/C(=C\c2ccc(SCc3ccco3)o2)C(=O)N=C2SC=NN12	-58*	14µM*	56µM*	50µM*	40µM*	?	54*
COc1ccc(-c2cc(=O)c3c(O)c(OC)c(OC)c(OC)c3o2)cc1OC	.	.	.	-13%[60.1 µM]	.	.	.
COc1ccc2nc(N3C(=O)/C(=C/c4ccccc4)NC3=S)sc2c1	-63*	32µM*	-29%	-2%	?	-11%	.	Pol kappa inh-2=?
O=C(O)c1ccc(/C=N/NC(=O)c2cc3ccccc3cc2O)cc1	?	22µM*	?	50µM*	.	16µM*	?
C#CCOCCOCCOCCNc1nc(N2CCN(C(=O)CCCCCCCCCCNC(=O)[C@H]([C@@H](C)CC)n3cc(CCCCCN)nn3)CC2)nc(N2CCN(C(=O)CCCCCCCCCCNC(=O)[C@H](CCCCN)n3cc(CCCC(=O)O)nn3)CC2)n1	?	-27%	0%	17%	.	7%	.
COc1cc(/C=C2\C(=N)N3N=C(S(C)(=O)=O)SC3=NC2=O)ccc1OS(=O)(=O)c1ccccc1	.	.	.	.	?	.	.	GALK confirm=38µM*;Redox cycling=1%;HEK293 viability=-10%
O=C(N/N=C/C=C\c1ccco1)c1cccnc1	2	?	-30%[57.1 µM]	79µM*	19%	18µM*	?
CC(=O)N1CCc2c(sc(NC(=O)c3ccc([N+](=O)[O-])o3)c2C#N)C1	?	20µM*	-22%[57.1 µM]	?	?	?	?
Cn1c(C(=O)NCCc2ccccc2)cc2cc(S(=O)(=O)N3CCCCC3)ccc21	.	1%	.	-12%[60.1 µM]	-1%	2%	.
SMILES	PI5P4K alpha inh	Pol eta inh-1	WRN helicase inh	Pol kappa inh-1	POLB inh	POLI inh	Pol eta inh-2	others
COC(=O)C(Cc1c[nH]c2ccccc12)NC(=O)COc1ccc(Cl)cc1Cl (stereo unspecified)	.	-22%	.	-2%	12%	18%	.
Cc1ccc(NC(=O)Cn2cc(S(=O)(=O)c3ccc(C)cc3)c(=O)c3cc4c(cc32)OCO4)cc1	.	-3%	.	-19%	20%	11%	.
Cc1ccc(S(=O)(=O)O)cc1C	.	.	.	8%[60.1 µM]	.	.	.
COc1cc(C2Nc3ccccc3-c3nnc(SCc4ccc(Cl)cc4)nc3O2)ccc1OCC(=O)O (stereo unspecified)	.	-8%	.	-26%	?	5%	.
CS(=O)(=O)c1ccc(Cl)c(NC(=O)c2cc(S(=O)(=O)N3CCOCC3)ccc2N2CCCC2)c1	-8	-7%	-3%	-6%	.	-5%	.
Cc1cccc(NC(=S)NNC(=O)CCn2cc(C)cn2)c1	.	11%	0%	-1%	0%	-2%[58.9 µM]	.
